PAFAH1B2 inh = inhibitors of human PAFAH1B2. AID 492953. inhibition, % at 3.39 µM. recombinant PAFAH1B2, FP-rhodamine activity probe, fluorescence polarization. 340,000 compounds, 1.2% hits. P68402;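 active = inhibition above the mean of all tested compounds plus 3 SD, cut at about 24% in these data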
pPAFAH FP inh = inhibitors of human plasma PAF acetylhydrolase (pPAFAH); recombinant pPAFAH, FP-rhodamine probe fluorescence polarization; inhibition, % at 3.39 µM; 330,000 compounds, 1.5% hits;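 active = inhibition above the mean inhibition across the screen plus 3 SD, cut at about 25% in these data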;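 note: inhibitors block binding of the rhodamine activity-based probe so polarization drops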
Target sequence (Q13093 whole entry, looked up): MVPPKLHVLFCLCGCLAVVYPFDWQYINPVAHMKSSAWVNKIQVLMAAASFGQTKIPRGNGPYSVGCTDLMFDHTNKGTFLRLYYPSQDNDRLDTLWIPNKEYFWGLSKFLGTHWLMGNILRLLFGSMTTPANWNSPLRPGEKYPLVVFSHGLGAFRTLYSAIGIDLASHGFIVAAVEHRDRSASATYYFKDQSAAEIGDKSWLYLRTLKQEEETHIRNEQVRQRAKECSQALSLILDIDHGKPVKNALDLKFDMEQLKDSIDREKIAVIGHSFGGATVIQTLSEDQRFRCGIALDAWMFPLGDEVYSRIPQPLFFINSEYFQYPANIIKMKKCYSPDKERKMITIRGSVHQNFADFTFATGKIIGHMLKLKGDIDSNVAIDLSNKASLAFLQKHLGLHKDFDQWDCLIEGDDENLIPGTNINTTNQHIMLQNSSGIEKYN
HTRA1 inh = inhibitors of human serine peptidase HTRA1; Q92743; recombinant HTRA1, FP-rhodamine activity-based probe, fluorescence polarization; inhibition, % at 5.96 µM; 340,000 compounds, 0.5% hits; AID 504803; in the data active = inhibition above about 36%
PAFAH2 inh = PAFAH2 (human) inhibition; Q99487; inhibition, % at 3.39 µM; 340,000 compounds, 0.99% hits; recombinant PAFAH2, FP-rhodamine activity probe, fluorescence polarization;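 active = inhibition above the mean over all tested compounds plus 3 SD, cut at about 30% in these data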;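 note: inhibitors block probe labeling of enzyme so polarization drops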
DAGLB inhibitor = diacylglycerol lipase beta (human) inhibition. HEK293T DAGLB membrane lysate, EnzChek fluorogenic substrate. AID 504411. Q8NCG7. inhibition, % at 5.17 µM. 340,000 compounds, 0.059% hits; in the data active = inhibition above about 34%
PAFAH1B3 inh = inhibitors of human PAFAH1B3. Q15102. recombinant PAFAH1B3, FP-rhodamine probe, fluorescence polarization. inhibition, % at 3.39 µM. 340,000 compounds, 0.28% hits. AID 492972;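 active = inhibition above the screen-wide average of all tested compounds plus 3 SD, cut at about 25% in these data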
A number is an active result; 0 = inactive; - = no result shown. An excerpt weighted towards active compounds, which were near 2.8% of everything screened.

SMILES	PAFAH1B2 inh	pPAFAH FP inh	HTRA1 inh	PAFAH2 inh	DAGLB inhibitor	PAFAH1B3 inh
CCCOC(=O)c1cc(NC(=O)/C=C/c2ccccc2)ccc1O	-	0	-	-	-	-
O=S1(=O)CCOC[C@H](CC2CCCCC2)N1Cc1cccc(F)c1	24	0	0	0	0	0
COc1ccc(NS(=O)(=O)c2ccc(-c3n[nH]c(=S)n3Cc3ccccc3)cc2)cc1	0	25	0	0	0	0
CC(=O)O[C@@]1(C)C[C@@H](O)[C@]2(O)C=CO[C@@H](O[C@@H]3O[C@H](CO)[C@@H](O)[C@H](O)[C@H]3O)[C@@H]21	0	0	0	0	0	0
CN(C)c1ccccc1C(=O)N1CCCC(C(=O)c2ccc3ccccc3c2)C1 (stereo not drawn)	0	0	0	0	0	0
CCOc1cc(/C=C2\SC(=O)N(CC(=O)Nc3ccccc3F)C2=O)cc([N+](=O)[O-])c1O	0	32.1	0	34.1	0	0
C[C@H](NS(=O)(=O)OCC(Cl)(Cl)Cl)C1CC1c1ccccc1 (stereo partly drawn)	32	26	0	0	0	0
CC(C)(C)c1[nH]nc2c1C(Cc1ccccc1)C(C#N)=C(N)O2 (stereo not drawn)	39.6	0	0	0	0	0
CC/C(=N/NC(=O)c1ccccc1O)c1c(C)[nH]n(-c2ccccc2)c1=O	0	0	0	0	0	0
c1ccc(OCc2nn3c(Cn4nnc5ccccc54)nnc3s2)cc1	24	0	0	0	0	0
Cc1ccc(C(=O)c2ccc([N+](=O)[O-])cc2)cc1	0	0	0	0	0	0
CN(C)S(=O)(=O)c1ccc(C(=O)NCc2nnc(SCC(=O)N3CCCC3)o2)cc1	0	0	0	0	0	0
Cc1nc2cc(Cl)ccc2n1-c1ccccc1	0	25	0	0	0	0
Cc1ccc(S(=O)(=O)N2CCOCC2)cc1C(=O)OCC(=O)c1ccc(Br)cc1	26	0	0	0	0	0
O=C(O)C(c1ccccc1)N1C(=O)/C(=C\c2ccc(-c3ccccc3Cl)o2)SC1=S (stereo not drawn)	0	63	0	45	0	0
COc1cccc(C(=O)NC(=S)N2CCN(c3ccc(C(F)(F)F)cc3[N+](=O)[O-])CC2)c1	0	26	0	0	0	0
Cc1c(OCC(=O)N[C@@H](CSCc2ccccc2)C(=O)O)ccc2c3c(c(=O)oc12)CCC3	24	-	0	0	0	0
O=C(c1ccccc1)c1ccc(NCCCn2ccnc2)c([N+](=O)[O-])c1	0	0	0	0	0	0
CC1C/C(=N\NC(=O)c2ccc(NS(=O)(=O)c3ccc(Br)cc3)cc2)CC(C)(C)C1 (stereo not drawn)	26	0	0	0	0	0
O=C(NCC(c1ccco1)N1CCCCC1)c1ccc(COc2ccc(Cl)cc2)cc1 (stereo not drawn)	30.7	-	0	0	0	0
Cc1nnc(SCC(=O)Nc2cc(C(N)=O)cc(C(N)=O)c2)n1-c1ccccc1	28	0	0	0	0	0
CN1CCN(CCNC(=O)c2ccc3nc(-c4ccc(F)cc4)c(-c4ccc(F)cc4)nc3c2)CC1	28	0	0	0	0	0
O=C(COC(=O)c1ccco1)Nc1cccc(S(=O)(=O)N2CCOCC2)c1	-	-	0	-	0	-
CC(C)(C)c1ccc(OCCCC(=O)NNC(=O)c2ccccc2O)cc1	26.8	27.9	0	0	0	0
O=C(CN1C(=O)NC(c2ccccc2)(c2ccccc2)C1=O)Nc1ccc2[nH]c(=O)[nH]c2c1	0	25	0	0	0	0
SMILES	PAFAH1B2 inh	pPAFAH FP inh	HTRA1 inh	PAFAH2 inh	DAGLB inhibitor	PAFAH1B3 inh
Cn1cnc2cc(NCc3ccc(Cl)cc3)ccc21	43	0	0	0	0	0
CCN(C(=O)CSc1nc2cc(C(F)(F)F)ccc2n1Cc1ccccc1)C1CCS(=O)(=O)C1 (stereo not drawn)	0	29	0	0	0	0
CCc1ccc(NC(=O)C2CCC(CNC(=O)[C@@H]3Cc4ccccc4CN3)CC2)cc1 (stereo partly drawn)	0	0	0	0	0	0
O=C(COC(=O)C1=COCCO1)Nc1c(F)cccc1F	0	0	0	0	0	0
CCN1C[C@@H]2[C@@H]3C(=O)N(Cc4ccccc4)C(=O)[C@@H]3[C@](CC)(C1=O)N2C(=O)c1ccc(C(F)(F)F)cc1	0	0	0	0	0	0
CCOc1ccccc1N1CC(O)=C(c2nc3ccccc3s2)C1=N	0	33	0	0	0	0
Cc1cccc(C(=O)OC(C)C(=O)Nc2ccc(S(=O)(=O)N3CCCC3)cc2)c1O (stereo not drawn)	0	0	0	0	0	0
CCN(C(=O)CSc1nnc(CNc2cccc(OC)c2)n1C1CCCCC1)C1CCS(=O)(=O)C1 (stereo not drawn)	0	0	0	0	0	0
Cc1ccc(SC(CC(=O)c2ccc(F)cc2)C(=O)O)cc1 (stereo not drawn)	0	0	0	0	0	0
N#Cc1c(Cl)cccc1Oc1ccc(S(=O)(=O)Nc2ccccc2)cc1	-	26	-	-	-	-
O=C(Nc1ccccc1)n1ccc(-c2ccc(-n3ccnc3)cc2)n1	-	0	-	-	-	-
COc1cc(S(=O)(=O)n2ccc(C)n2)c(C)cc1C	-	-	0	-	0	-
Cn1cccc1-c1cc(C(=O)N/N=C/c2cc(Br)ccc2O)[nH]n1	0	30	0	0	0	0
Cc1ccccc1SCc1noc(C(=O)NCC2CCCO2)c1C(=O)O (stereo not drawn)	0	0	0	0	0	0
O=S(=O)(Nc1ncccn1)c1ccc(NC(=S)NCCc2ccc(Cl)cc2)cc1	44	0	0	0	0	0
COCCn1c(SCC(=O)N(C)c2c(N)n(Cc3ccccc3)c(=O)[nH]c2=O)nnc1-c1cccc(C)c1	0	0	0	0	0	0
O=S(=O)(c1ccc(Cl)cc1)c1cc(O)ccc1O	26	0	0	0	0	0
CC1(C)Cc2c(cnn2-c2cccc(F)c2)C(NC(=O)CN2CCCC2=O)C1 (stereo not drawn)	0	0	0	0	0	0
O=C(CSc1ccccc1)OCC(=O)N1CCN(C(=O)c2ccco2)CC1	0	26	0	0	0	0
Cc1ccccc1NS(=O)(=O)c1ccc(C(=O)NCC2CCCO2)cc1 (stereo not drawn)	0	25	0	0	0	0
CCc1ccccc1NC(=O)COc1ccc(C(=S)N2CCCC2)cc1	0	0	0	0	0	0
O=C(COC(=O)c1ccc(Cl)nc1)Nc1ccc2c(c1)OCCO2	0	0	0	0	0	0
Cc1ccc(-c2cnc(C3CC3)o2)cc1S(=O)(=O)Nc1ccccc1	0	30.5	0	0	0	0
CN(CC(=O)NCc1ccco1)C(=O)C1CC(=O)N(c2ccc3c(c2)OCCO3)C1 (stereo not drawn)	0	0	0	0	0	0
CC[C@@]1(C(=O)OC)N[C@H](CN(C)C(=O)Nc2ccc(C)cc2)[C@@H]2C(=O)N(C)C(=O)[C@@H]21	0	0	0	0	0	0
CNS(=O)(=O)c1cccc(C(=O)OCC(=O)Nc2ccccc2F)c1	0	0	0	0	0	0
COc1ccc(CNC(=O)CCCNC(=O)c2ccc(Cl)cc2)cc1OC	0	0	0	0	0	0
O=C(NC1CCC(=O)N(CCOc2ccccc2)CC1)OCc1ccccc1 (stereo not drawn)	0	0	0	0	0	0
COc1ccc(C2CC(c3cccc(Br)c3)=NN2c2ccc(S(N)(=O)=O)cc2)cc1 (stereo not drawn)	0	32	0	0	0	0
Cc1cc(C)cc(NC(=O)Nc2ccc(-n3ccc(C(F)(F)F)n3)cc2)c1	49	0	0	0	0	0

Compound activity: PubChem BioAssay, The Scripps Research Institute Molecular Screening Center
